Hits are enriched below; roughly 2.1% of the tested compounds scored in any of these assays.
PfM18AAP inh-1 – blocks P. falciparum M18 aspartyl aminopeptidase; recombinant PfM18AAP, H-Glu-NHMec fluorogenic cleavage; inhibition, % at 7.35 µM; actives 1.2% (n = 290,000); AID 1822;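 active = inhibition above the campaign mean inhibition over all tested compounds plus 3 SD, cut at about 28% in these data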
CTSL1 counter-1 – blocks F. hepatica cathepsin L1 in PFM18AAP counter-screen; recombinant F. hepatica cathepsin L1, Z-Leu-Arg-MCA fluorescence; AID 1906; actives 0.49% (n = 300,000); inhibition, % at 5.96 µM;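 active = inhibition above the mean of all tested compounds plus 3 SD, set per screening campaign, cut at about 17% in these data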
Calb FLC – C. albicans growth modulation with fluconazole; C. albicans CaCi-2 (fluconazole-resistant clinical isolate) + fluconazole, Alamar Blue growth, 48 h; growth inhibition, % (concentration not given with the values); actives 0.57% (n = 300,000); AID 1979;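 active = growth inhibition above about 58% in most replicates, limit read from the data, passing the limit was not always enough; inconclusive = exactly half the replicates above a set limit; inactive = most replicates below a set limit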;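 also: all wells also contain fluconazole at 8 µg/ml as a sub-toxic cotreatment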
Rin1-Abl PPI inh – human Rin1-Abl interaction inhibition; actives 0.4% (n = 360,000); P00519+Q13671; inhibition, % at 7.35 µM; TR-FRET Rin1/Abl binding, biochemical; AID 588664; in the data active = inhibition above about 5%, passing the limit was not always enough
PfM18AAP inh-2 – confirmation of Plasmodium falciparum M18 aspartyl aminopeptidase inhibitors; recombinant PfM18AAP, H-Glu-NHMec fluorogenic cleavage; actives 28% (n = 2,400); shares compounds with PfM18AAP inh-1; inhibition, % at 7.35 µM;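 active = mean inhibition over replicate wells above the hit cutoff set for the earlier primary screen, cut at about 29% in these data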
CTSL1 counter-2 – counter-screen for PFM18AAP inhibitors: confirmation of human cathepsin L inhibitors; shares compounds with PfM18AAP inh-1; 2,400 tested, under 10 active; AID 2178; inhibition, % at 5.96 µM; purified cathepsin L1, Z-Leu-Arg-MCA fluorescence;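 active = average inhibition across replicates above the hit cutoff set in the earlier primary screen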
Rin1-Abl confirm – confirmation of inhibitors of human Rin1-Abl interaction | shares compounds with Rin1-Abl PPI inh | actives 49% (n = 1,300) | inhibition, % at 7.35 µM | TR-FRET Rin1-Abl binding, purified proteins
GFP quench – quenches GFP fluorescence, counter-screen for Rin1-Abl inhibitors; AID 602125; shares compounds with Rin1-Abl PPI inh; actives 8.5% (n = 1,300); inhibition, % at 6.75 µM; inhibitors/quenchers counterscreen;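 also: ABL1-eGFP fusion protein alone without its partner RIN1-SBP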
GFP quench DR – quenches GFP in dose response, Rin1-Abl counter-screen; shares compounds with Rin1-Abl PPI inh; GFP fluorescence interference/quenching counterscreen; IC50, µM; 230 tested, under 10 active; call rule not given here;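 also: ABL1-eGFP fusion protein alone without its RIN1 binding partner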
Hits are given with their value; - = inactive; ? = inconclusive; . = not tested or not shown. Rule as the data show it, unless noted: active = inhibition above about 6.5%; inactive = the rest.

SMILES	PfM18AAP inh-1	CTSL1 counter-1	Calb FLC	Rin1-Abl PPI inh	Rin1-Abl confirm	GFP quench	others
COc1ccc2c(c1OC)C(=O)OC2CC(=O)c1ccc(O)cc1 (centres undefined)	-	-	-	-	.	.
OCCN1CCN(c2cnc(-c3ccsc3)cn2)CC1	.	.	.	6.3	-	-
CC1(c2ccccc2)NC(=O)N(CC(=O)Nc2ccc3c(c2)CCC3)C1=O (centres undefined)	.	.	.	8.2	-	-
O=C(Cc1csc(N2CCOCC2)n1)N/N=C/c1ccc(O)c(O)c1O	47.0	.	-	29.6	27.9	9.0	PfM18AAP inh-2=-;CTSL1 counter-2=-
COc1ccc(C2C(C(C)=O)=C(O)C(=O)N2c2nccs2)cc1OC (centres undefined)	-	-	-	-	.	.
CCC(C(=O)Nc1ncc(C)s1)c1ccccc1 (centres undefined)	-	-	-	-	.	.
FC(F)(F)COc1nc(N2CCOCC2)nc(N(c2ccccc2)c2ccccc2)n1	-	-	-	-	.	.
O=C(c1ccc([N+](=O)[O-])s1)N1CCCc2ccccc21	-	-	-	-	.	.
COc1ccc(CNC(=O)COC(=O)CCCOc2ccc(Cl)cc2Cl)cc1OC	-	-	-	10.2	-	-
Cc1cccc(N2C(=O)C(CC(=O)Nc3cccc(F)c3)N(CCc3ccncc3)C2=O)c1 (centres undefined)	-	-	?	5.3	-	-
Cc1ccccc1-n1c(SCC(=O)NC2CC2)nc2ccccc2c1=O	.	.	.	10.3	-	-
CC(OC(=O)c1ccc(S(C)(=O)=O)c([N+](=O)[O-])c1)C(=O)NC1C2CC3CC(C2)CC1C3 (centres undefined)	.	.	.	-	.	.
COC(=O)c1sccc1NC(=O)COc1ccccc1Cl	-	-	-	7.4	-	-
COC(=O)c1ccc(Cn2cnc3c(sc4nc(N5CCOCC5)c5c(c43)CCCC5)c2=O)o1	-	-	-	8.7	7.1	-
O=C(CCN1CCN(Cc2ccccc2)CC1)NNC(=O)Cc1ccc(Cl)c(Cl)c1	-	-	-	-	.	.
O=c1[nH]cnc2c1C(c1ccccc1)c1c(nc[nH]c1=O)O2	-	.	-	22.9	43.7	-	GFP quench DR=-
CC(C)C[C@H](NC(=O)OC(C)(C)C)C(=O)N[C@@H](CO)[C@H](O)[C@@H]1C[C@@H]1C(=O)N(C)C	-	-	-	-	.	.
COc1ccc(CNc2nc(NCc3ccc(OC)cc3)n(S(C)(=O)=O)n2)cc1	-	-	-	-	.	.
CCc1nc(NCCCCCO)c2nnn(Cc3ccccc3F)c2n1	-	-	-	-	.	.
CCOc1ccc(C(=O)OCC(=O)Nc2ccc(SC(F)F)cc2)cc1OCC	-	-	-	8.1	-	-
Oc1ccc(-c2cn3c(n2)SCC3)cc1O	73.0	-	-	26.0	20.5	15.0	PfM18AAP inh-2=65.3;CTSL1 counter-2=-
CCC(=O)Nc1ccc(F)c(Cl)c1	-	-	-	-	.	.
COc1cccc(N2[C@@H](CC(C)=O)c3cc(C(F)(F)F)ccc3S2(=O)=O)c1	.	-	-	-	.	.
NS(=O)(=O)c1ccc(NNC(=O)c2ccccc2)cc1	-	-	-	-	.	.
CCOC(=O)C1CCN(Cc2oc(CO)cc(=O)c2O)CC1	-	-	-	14.4	-	-
SMILES	PfM18AAP inh-1	CTSL1 counter-1	Calb FLC	Rin1-Abl PPI inh	Rin1-Abl confirm	GFP quench	others
CC1NC(=O)NC1CCCCCC(=O)Nc1ccc(F)c(Cl)c1 (centres undefined)	-	-	-	85.9	96.8	-	GFP quench DR=-
CC1CCCN(CC(=O)NC(=O)NC2CCCCC2)C1 (centres undefined)	.	.	.	-	.	.
CCOC(=O)c1ccccc1NC(=O)c1cccc([N+](=O)[O-])c1	-	-	107.6	9.8	-	-
CCOC(=O)CCCCC(=O)c1[nH]c(=O)[nH]c1Cn1cnc2ccccc21	-	-	-	71.5	79.1	-	GFP quench DR=-
CC(Sc1nnc(-c2ccccc2F)n1C1CC1)C(=O)NCc1ccco1 (centres undefined)	.	.	.	-	.	.
CC1(C(=O)NCc2ccc(C(F)(F)F)cc2)CCN1Cc1cc2ccccc2o1 (centres undefined)	.	.	.	9.0	-	-
COc1ccc(CN2C[C@@H](CO)O[C@@H](n3cnc4c(NC5CCC5)ncnc43)C2)cc1	.	.	.	12.3	11.0	-
COC(=O)CN(c1cc(Cl)ccc1OC)S(=O)(=O)c1ccc(C)cc1	-	-	-	-	.	.
CC(=O)NC(c1ccc2ccccc2c1)c1ccc2cccnc2c1O (centres undefined)	-	-	-	-	.	.
O=C(/C=C/c1cccnc1)c1cccc(O)c1	-	-	-	8.6	10.2	-
COc1ccccc1C(C)NS(=O)(=O)c1cccs1 (centres undefined)	-	-	-	.	.	.
CCOc1ccccc1NC(=O)Nc1ccsc1C(=O)OC	-	-	-	-	.	.
O=C1C(=Cc2ccco2)CCC1=Cc1ccco1	.	.	.	11.9	16.8	28.9
COc1ccc(CCC(=O)Nc2c(-c3ccc(N(C)C)cc3)[nH][nH]c2=O)cc1	.	.	.	31.8	39.6	-	GFP quench DR=-
COC(=O)CN(C#N)c1nc(NCc2ccccc2)nc(OC)n1	-	.	-	-	.	.
O=C(CSc1nnc2c(n1)[nH]c1ccc(F)cc12)NC1CC1	-	-	-	-	.	.
CCOC(=O)C1CCCN(Cc2ccccc2OCC)C1 (centres undefined)	-	-	-	9.4	-	-
Cc1ccc(Nc2nc3ccccc3s2)c(C)c1	-	-	-	6.9	-	-
Oc1c(CN2CCCCC2)cc(COCc2ccccc2)c2cccnc12	-	-	-	14.0	-	-
COc1ccc(S(=O)(=O)N(C)C)cc1NC(=O)CCNC(=O)c1ccco1	-	-	-	-	.	.
N#C/C(=C\c1ccc(O)c(O)c1)C(=O)Nc1cccc2ncccc12	63.0	-	96.8	8.7	12.5	14.4	PfM18AAP inh-2=30.2;CTSL1 counter-2=-
NS(=O)(=O)c1ccc(Sc2ccc3ccccc3c2)nc1	-	-	-	-	.	.
O=C(OCc1ccc([N+](=O)[O-])cc1)C1CCN(S(=O)(=O)c2ccccc2)CC1	-	-	-	-	.	.
O=C1C=CC(=O)c2c(O)c(N3CCN(CCO)CC3)c(Cl)c(O)c21	.	.	.	47.9	51.2	23.6
Oc1c(CN2CCCCC2)ccc2cccnc12	.	.	.	34.2	-	-

Screening results: PubChem, several laboratories
